# Test results taken from PubChem BioAssay (NCATS).
# Values joined by “and” are separate entries in the source; they are usually repeats but may differ in a detail not shown here. Equal entries are not always repeated. Unmarked numbers belong to inactive results. Inconclusive results are not listed. Where a call stands in place of a potency, no number is given. Active and inactive are the calls of the source. Unless noted, calls come from the whole dose curve; as a rule, active = well fitted curve in the direction sought with a large enough effect; inconclusive = small, poorly fitted or top-dose-only effect, or another doubt; inactive = no such curve, though single readings can be large; an effect the other way counts as inactive or inconclusive.
# What was measured:
# CASKI = assay: Primary qHTS to identify gynecologic anti-cancer compounds using libraries of approved drugs and bioactive compounds (AID 1345084); conditions: Gynecologic cancer cell panel viability, ATPlite luminescence, 48 h; series mostly up to 57.5 µM; note: nearly all actives have a fitted effect of over 55% in size
# How it was run: (§1)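 Five-concentration response, 48 h; readout is ATP-driven luciferase luminescence.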
# Es-2 = assay: as above; conditions: Gynecologic cancer cell panel viability, ATPlite luminescence, 48 h; series mostly up to 57.5 µM
# How it was run: as §1
# HeLa = assay: as above; conditions: Gynecologic cancer cell panel viability, ATPlite luminescence, 48 h; series mostly up to 57.5 µM
# How it was run: as §1
# Hek293T = assay: as above; conditions: Gynecologic cancer cell panel viability, ATPlite luminescence, 48 h, control line for the selectivity index; series mostly up to 57.5 µM
# How it was run: as §1
# JEG-3 = assay: as above; conditions: Gynecologic cancer cell panel viability, ATPlite luminescence, 48 h; series mostly up to 57.5 µM
# How it was run: as §1
# OV90 = assay: as above; conditions: Gynecologic cancer cell panel viability, ATPlite luminescence, 48 h; series mostly up to 57.5 µM
# How it was run: as §1
# PA-1 = assay: as above; conditions: Gynecologic cancer cell panel viability, ATPlite luminescence, 48 h; series mostly up to 57.5 µM
# How it was run: as §1
# SKOV3 = assay: as above; conditions: Gynecologic cancer cell panel viability, ATPlite luminescence, 48 h; series mostly up to 57.5 µM
# How it was run: as §1
# Tov-21-G = assay: as above; conditions: Gynecologic cancer cell panel viability, ATPlite luminescence, 48 h; series mostly up to 57.5 µM
# How it was run: as §1
# Tov112D = assay: as above; conditions: Gynecologic cancer cell panel viability, ATPlite luminescence, 48 h; series mostly up to 57.5 µM
# How it was run: as §1
# [1] = Drug repurposing screens with cells derived from glioblastoma tumor samples (AID 1345199); conditions: GBM patient neurospheres viability, ATP luminescence, 48 h; note: nearly all actives have a fitted effect of over 40% in size; note: potency is the fitted concentration of half-maximal effect
# How it was run: (§2)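 Four patient lines of CD133+ GBM neurospheres were screened at several concentrations; hits were retested in those lines plus three slower-growing GBM lines, using 48-hour treatment and ATP-based viability.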
# astro = assay: as above; conditions: viability, ATP luminescence, 48 h; series mostly up to 45.9 µM
# How it was run: as §2
# [2] = molecular target: Nuclear receptor subfamily 1 group I member 2 (Rattus norvegicus) (UniProt Q9R1A7); assay: qHTS assay for small molecule activators of the rat pregnane X receptor (rPXR) signaling pathway (AID 651751; call rule not given here); conditions: rPXR reporter cells, luciferase (One-Glo), 24 h
# [3] = qHTS assay for small molecule activators of the human pregnane X receptor (PXR) signaling pathway (AID 720659; call rule not given here)
# [4] = at 20 µM (top of the series), tumour line C
# [5] = at 21.2 µM (top of the series), tumour line B
# [6] = at 45.9 µM (top of the series), tumour line B
# [7] = at 45.9 µM (top of the series), tumour line D
# [8] = at 46.1 µM (top of the series), tumour line C
# Sequence of Nuclear receptor subfamily 1 group I member 2 (Rattus norvegicus) (Q9R1A7 whole entry, looked up): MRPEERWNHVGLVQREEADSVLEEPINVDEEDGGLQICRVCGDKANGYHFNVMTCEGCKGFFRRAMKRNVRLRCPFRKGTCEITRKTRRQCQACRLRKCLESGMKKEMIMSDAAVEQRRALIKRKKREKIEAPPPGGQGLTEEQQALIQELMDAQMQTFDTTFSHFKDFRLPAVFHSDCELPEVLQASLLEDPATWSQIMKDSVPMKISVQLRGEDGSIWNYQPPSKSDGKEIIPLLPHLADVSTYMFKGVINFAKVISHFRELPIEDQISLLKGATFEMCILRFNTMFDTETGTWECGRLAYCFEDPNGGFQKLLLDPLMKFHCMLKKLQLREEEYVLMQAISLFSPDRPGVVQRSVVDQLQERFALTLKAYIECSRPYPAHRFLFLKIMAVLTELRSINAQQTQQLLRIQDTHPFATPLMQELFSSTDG
compound,measurement,setting,value
CCN(CC)C(C)CN1c2ccccc2Sc2ccccc21 (stereo unspecified),Potency,CASKI,inactive
same,Potency,Es-2,inactive
same,Potency,HeLa,inactive
same,Potency,Hek293T,inactive
same,Potency,JEG-3,inactive
same,Potency,OV90,inactive
same,Potency,PA-1,inactive
same,Potency,SKOV3,inactive
same,Potency,Tov-21-G,inactive
same,Potency,Tov112D,inactive
same,"activity, negative = cell killing",[1]; [4],-5.52%
same,"activity, negative = cell killing",[1]; [5],-16.2%
same,Potency,[1]; tumour line A,10 µM (active)
same,Potency,astro,inactive
Nc1ccc(S(=O)(=O)Nc2ccccc2)cc1,Potency,CASKI,inactive
same,Potency,Es-2,inactive
same,Potency,HeLa,inactive
same,Potency,Hek293T,inactive
same,Potency,JEG-3,inactive
same,Potency,OV90,inactive
same,Potency,PA-1,inactive
same,Potency,SKOV3,inactive
same,Potency,Tov-21-G,inactive
same,Potency,Tov112D,inactive
same,"activity, negative = cell killing",[1]; [6],11.7%
same,"activity, negative = cell killing",[1]; [7],-2.38%
same,"activity, negative = cell killing",[1]; [8],-16.6%
same,Potency,astro,inactive
COc1cc(C)c(Cc2cnc(N)nc2N)cc1OC,Potency,CASKI,inactive
same,Potency,Es-2,inactive
same,Potency,HeLa,inactive
same,Potency,Hek293T,inactive
same,Potency,JEG-3,inactive
same,Potency,OV90,inactive
same,Potency,PA-1,inactive
same,Potency,SKOV3,inactive
same,Potency,Tov-21-G,inactive
same,Potency,Tov112D,inactive
same,"activity, negative = cell killing",[1]; [6],-4.72%
same,"activity, negative = cell killing",[1]; [7],-19.5%
same,"activity, negative = cell killing",[1]; [8],-26.1%
same,Potency,astro,inactive
O=C1O[C@H](CO)[C@@H](O)[C@H](O)[C@H]1O,Potency,CASKI,inactive
same,Potency,Es-2,inactive
same,Potency,HeLa,inactive
same,Potency,Hek293T,inactive
same,Potency,JEG-3,inactive
same,Potency,OV90,inactive
same,Potency,PA-1,inactive
same,Potency,SKOV3,inactive
same,Potency,Tov-21-G,inactive
same,Potency,Tov112D,inactive
same,"activity, negative = cell killing",[1]; [6],-6.95%
same,"activity, negative = cell killing",[1]; [7],6.72%
same,"activity, negative = cell killing",[1]; [8],0.13%
same,Potency,astro,inactive
CC12CCC(CC1)C(C)(C)O2,Potency,CASKI,inactive
same,Potency,Es-2,inactive
same,Potency,HeLa,inactive
same,Potency,Hek293T,inactive
same,Potency,JEG-3,inactive
same,Potency,OV90,inactive
same,Potency,PA-1,inactive
same,Potency,SKOV3,inactive
same,Potency,Tov-21-G,inactive
same,Potency,Tov112D,inactive
same,"activity, negative = cell killing",[1]; [6],-7.94%
same,"activity, negative = cell killing",[1]; [7],5.35%
same,"activity, negative = cell killing",[1]; [8],-12.5%
same,Potency,astro,inactive
same,max response,[2],2.12%
same,outcome,[3],inactive
CC(COc1ccccc1)NC(C)C(O)c1ccc(O)cc1 (stereo unspecified),Potency,CASKI,inactive
same,Potency,Es-2,inactive
same,Potency,HeLa,inactive
same,Potency,Hek293T,inactive
same,Potency,JEG-3,inactive
same,Potency,OV90,inactive
same,Potency,PA-1,inactive
same,Potency,SKOV3,inactive
same,Potency,Tov-21-G,inactive
same,Potency,Tov112D,inactive
same,"activity, negative = cell killing",[1]; [4],-3.58%
same,"activity, negative = cell killing",[1]; [5],-2.68%
same,"activity, negative = cell killing","[1]; at 21.2 µM (top of the series), tumour line D",-14.2%
same,Potency,astro,inactive
O=C(O)Cc1sc(-c2ccccc2)nc1-c1ccc(Cl)cc1,Potency,CASKI,inactive
same,Potency,Es-2,inactive
same,Potency,HeLa,inactive
same,Potency,Hek293T,inactive
same,Potency,JEG-3,inactive
same,Potency,OV90,inactive
same,Potency,PA-1,inactive
same,Potency,SKOV3,inactive
same,Potency,Tov-21-G,inactive
same,Potency,Tov112D,inactive
same,"activity, negative = cell killing",[1]; [7],-34% and -7.66%
same,"activity, negative = cell killing","[1]; at 46 µM (top of the series), tumour line A",-38.9%
same,"activity, negative = cell killing",[1]; [8],-4.36% and -11.1%
same,Potency,astro,inactive
CCCCOC(=O)c1ccc(O)cc1,Potency,CASKI,inactive
same,Potency,Es-2,inactive
same,Potency,HeLa,inactive
same,Potency,Hek293T,inactive
same,Potency,JEG-3,inactive
same,Potency,OV90,inactive
same,Potency,PA-1,inactive
same,Potency,SKOV3,inactive
same,Potency,Tov-21-G,inactive
same,Potency,Tov112D,inactive
same,"activity, negative = cell killing",[1]; [6],-17.3%
same,"activity, negative = cell killing",[1]; [7],-11.1%
same,"activity, negative = cell killing",[1]; [8],26.3%
same,Potency,astro,inactive
same,max response,[2],-8.55% and 2.81%
Cc1cc(CC(=O)O)n(C)c1C(=O)c1ccc(Cl)cc1,Potency,CASKI,inactive
same,Potency,Es-2,inactive
same,Potency,HeLa,inactive
same,Potency,Hek293T,inactive
same,Potency,JEG-3,inactive
same,Potency,OV90,inactive
same,Potency,PA-1,inactive
same,Potency,SKOV3,inactive
same,Potency,Tov-21-G,inactive
same,Potency,Tov112D,inactive
same,"activity, negative = cell killing",[1]; [6],-19.5% and -0.106%
same,"activity, negative = cell killing",[1]; [7],-15.6% and -2.2%
same,"activity, negative = cell killing",[1]; [8],-19.2% and -21.6%
same,Potency,astro,inactive
same,max response,[2],-6.77%
same,outcome,[3],inactive
CCCCOc1cc(C(=O)OCCN(CC)CC)ccc1N,Potency,CASKI,inactive
same,Potency,Es-2,inactive
same,Potency,HeLa,inactive
same,Potency,Hek293T,inactive
same,Potency,JEG-3,inactive
same,Potency,OV90,inactive
same,Potency,PA-1,inactive
same,Potency,SKOV3,inactive
same,Potency,Tov-21-G,inactive
same,Potency,Tov112D,inactive
same,"activity, negative = cell killing",[1]; [4],-6.35%
same,"activity, negative = cell killing",[1]; [5],-29.6%
same,Potency,[1]; tumour line A,11.2 µM (active)
same,Potency,astro,inactive
CC1(C)[C@@H]2CC[C@@]1(C)C(=O)C2,Potency,CASKI,inactive
same,Potency,Es-2,inactive
same,Potency,HeLa,inactive
same,Potency,Hek293T,inactive
same,Potency,JEG-3,inactive
same,Potency,OV90,inactive
same,Potency,PA-1,inactive
same,Potency,SKOV3,inactive
same,Potency,Tov-21-G,inactive
same,Potency,Tov112D,inactive
same,"activity, negative = cell killing",[1]; [6],-26.7%
same,"activity, negative = cell killing",[1]; [7],-2.76%
same,"activity, negative = cell killing",[1]; [8],-20.2%
same,Potency,astro,inactive
same,max response,[2],4.84%
same,outcome,[3],inactive
